AddAB inh: less growth of phage-infected E. coli with AddAB. AID 435030. E. coli expressing H. pylori AddAB, absorbance growth. inhibition, % at 11.9 µM. actives 0.29% (n = 330,000); in the data active = inhibition above about 12%;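 also: 0% = vehicle wells of infected cells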
E coli growth-1: inhibitors of Escherichia coli growth | OD600 absorbance (test concentration not listed) | OD600, 23 h; active compounds read low | AID 1053175 | actives 0.21% (n = 330,000);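 active = OD600 absorbance below the run mean of sample wells minus 3.6 SD, in any replicate, cut at about 0.56 in these data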
Tat export inh: E. coli Tat transport inhibition. E. coli MC4100 TorA-mCherry Tat export, fluorescence. inhibition, % at 10 µM. actives 0.036% (n = 340,000). AID 488895;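 active = mean replicate inhibition at least 50% and at least half of replicates individually reaching 50%; inconclusive = only one of the two criteria met; inactive = neither criterion met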;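 also: exported cargo escapes ClpAP degradation while cytoplasmic cargo is degraded and loses fluorescence; 0% = median of neutral control wells and 100% = median of NaSCN control wells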
phage Ecoli inh: E. coli growth loss with phage present. actives 0.26% (n = 360,000). inhibition, % at 11.9 µM. growth absorbance. AID 651602; in the data active = inhibition above about 11%
E coli growth-2: bacterial growth inhibition, counter-screen for AddAB inhibitors; E. coli V3065 growth, OD600 absorbance, 18 h; inhibition, % at 11.9 µM; actives 0.27% (n = 330,000);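 active = inhibition above the campaign's mean inhibition across all tested compounds plus 3 SD, cut at about 9.9% in these data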;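 also: uninfected addAB+ strain grown without phage in ampicillin broth; 0% = DMSO wells and 100% = ciprofloxacin 0.95 µg/ml wells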
AddAB confirm: confirmation screen: growth loss of phage-infected E. coli expressing H. pylori AddAB; E. coli V3065 expressing H. pylori AddAB, T4 phage, OD; T4 phage with gene 2 nonsense mutations; actives 64% (n = 880); inhibition, % at 11.9 µM; shares compounds with AddAB inh;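 active = mean inhibition above a set limit taken from the earlier primary screen, cut at about 13% in these data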;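 also: higher means less bacterial growth since AddAB block lets phage replicate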
RecBCD counter: reduces growth of phage-infected RecBCD+ E. coli, AddAB inhibitor counter-screen; shares compounds with AddAB inh; E. coli V66 + mutant T4 phage, OD growth; inhibition, % at 11.9 µM; actives 73% (n = 880);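 active = mean inhibition above the mean of solvent-only control wells plus 3 SD, cut at about 4% in these data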;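 also: optical density read after an 18 h incubation at 37 °C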
Bact viability: counter-screen: bacterial growth inhibition; shares compounds with AddAB inh; inhibition, % at 11.9 µM; actives 35% (n = 880); bacterial viability, absorbance (AddAB counterscreen); AID 488956; in the data active = inhibition above about 25%
Active calls of the source: *. Only some compounds are listed: those with a hit (about 0.5% of all), similar ones and a draw of the others.

Results for O=Nc1c2nc3ccccc3n(O)c-2c2ccccc12 ?
AddAB inh: 14*; E coli growth-1: 0.56; Tat export inh: 4; phage Ecoli inh: 6; E coli growth-2: 20*; AddAB confirm: 32*; RecBCD counter: 8.1*; Bact viability: 17

Results for COc1ccc2[nH]c3c(c2c1)CCNC3c1ccc([N+](=O)[O-])o1 (stereo unspecified) ?
AddAB inh: 41*; Tat export inh: 5; phage Ecoli inh: 4; E coli growth-2: 10*; AddAB confirm: 14*; RecBCD counter: 3; Bact viability: 1

How did CCCCCCCCCCn1ccc(=N)cc1 do in these assays?
AddAB inh: 14*; E coli growth-1: 0.45*; Tat export inh: -8; phage Ecoli inh: 8; E coli growth-2: 9; AddAB confirm: 6; RecBCD counter: 4.3*; Bact viability: 6

What do the screens show for `Cc1ccc(C)c(NC(=O)CCC(=O)NN=Cc2cccnc2)c1`?
E coli growth-1: 0.73

Results for CC(=NNS(=O)(=O)c1ccccc1)c1ccc2c(c1)OCO2 ?
E coli growth-1: 0.72

How did CCOC(=O)C1=C(N)n2c(sc(=Cc3cccnc3)c2=O)=C(C#N)C1c1cccnc1 (stereo unspecified) do in these assays?
E coli growth-1: 0.7

What do the screens show for `CC(NC(=O)CN1CCOCC1)c1ccc(F)cc1` (stereo unspecified)?
AddAB inh: 15*; E coli growth-1: 0.65; Tat export inh: -5; phage Ecoli inh: 1; E coli growth-2: 16*; AddAB confirm: 2; RecBCD counter: 0; Bact viability: -2

How did CC(=O)N(/N=C/c1ccc([N+](=O)[O-])o1)c1nc2ccccc2c(=O)n1-c1ccccc1 do in these assays?
AddAB inh: 15*; Tat export inh: 6; phage Ecoli inh: 6; E coli growth-2: 11*; AddAB confirm: 29*; RecBCD counter: 3; Bact viability: 13

How did C/C(=C\C(=O)OCCCCCCCCC(=O)O)C[C@@H]1OC[C@H](C[C@@H]2O[C@H]2[C@@H](C)[C@H](C)O)[C@@H](O)[C@H]1O do in these assays?
AddAB inh: 18*; Tat export inh: 128*; phage Ecoli inh: 10; E coli growth-2: 6; AddAB confirm: 7; RecBCD counter: 18*; Bact viability: 2

How did N#Cc1c(NC(=O)c2ccc([N+](=O)[O-])o2)sc2c1CCC2 do in these assays?
AddAB inh: 16*; E coli growth-1: 0.54; Tat export inh: 1; phage Ecoli inh: 5; E coli growth-2: 11*; AddAB confirm: 64*; RecBCD counter: 7.3*; Bact viability: 19

Results for CCOc1ccc(CN(C)Cc2cc(=O)oc3cc(C)c(Cl)cc23)cc1 ?
AddAB inh: 20*; E coli growth-1: 0.69; Tat export inh: 3; phage Ecoli inh: 2; E coli growth-2: 15*; AddAB confirm: -1; RecBCD counter: -1; Bact viability: -3

Results for COc1ccc(C(=O)NCC(=O)NN=Cc2ccc([N+](=O)[O-])o2)cc1OC ?
E coli growth-1: 0.58

How did Nc1c(S(=O)(=O)c2cccc(Cl)c2)c2nc3ccccc3nc2n1/N=C/c1ccc(O)c(O)c1 do in these assays?
AddAB inh: 15*; E coli growth-2: 13*; AddAB confirm: 13*; RecBCD counter: 13*; Bact viability: 14

What do the screens show for `CCn1cc(C(=O)NCc2ccccn2)c(=O)c2cc(F)c(N3CCN(C)CC3)cc21`?
AddAB inh: 98*; Tat export inh: 5; phage Ecoli inh: 6; E coli growth-2: 93*; AddAB confirm: 99*; RecBCD counter: 16*; Bact viability: 98*

What do the screens show for `C=CCn1c(O)c(N=Nc2ccccc2O)c2ccccc21`?
AddAB inh: 18*; E coli growth-1: 0.62; Tat export inh: 2; phage Ecoli inh: 7; E coli growth-2: 11*; AddAB confirm: 81*; RecBCD counter: 4.6*; Bact viability: 19

High-throughput results from PubChem.
